Structures can show the parent of a compound that is named as a salt.

For the test, the system named is Ruminococcus gnavus DSM 108212. Kind of test: growth (OD595) fold change vs plate DMSO controls (fold change (ratio)); higher = more growth. The following applies: 20 µM; incubation time: 27 h, anaerobic, 37 °C. In a few lines: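 The measure reported is growth, taken as fold change against the median of DMSO controls on the same plate. Anaerobic mGAM cultures in 96-well plates (27 h, 37 °C) were read at 595 nm, blank-subtracted, corrected for compound background using 20 µM compound solutions in water, and multiplied by a calibration factor of 5 to give OD. Any fold change above 1.5 became NA, and 2 biological replicates were averaged.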
For `C=C[C@H]1CN2CC[C@H]1C[C@H]2[C@H](OC(=O)OCC)c1ccnc2ccc(OC)cc12` [Quinine ethyl carbonate], the growth was 0.915.
For `S=C(NC1CCCCC1)N1CCC(c2cnc[nH]2)CC1` [Thioperamide maleate], the growth turned out to be 1.03.
Then `N#Cc1sc2c(=O)c3ccccc3c(=O)c=2sc1C#N`, with 1.01; and `CC(=O)OC1CN2CCC1CC2` (configuration not stated) [Aceclidine hydrochloride], with 1.13; and `C1=Cc2cccc3cccc1c23` [Acenaphthylene], with 1.15.
Then `CS(=O)(=O)c1ccc(C(=O)C2C(=O)CCCC2=O)c([N+](=O)[O-])c1`, with 1.02; and `CCN(CC)CCOC(=O)C(O)(c1ccccc1)c1ccccc1` [Benactyzine hydrochloride], with 0.944.
Regarding `c1ccc2c(c1)Nc1ccccc1S2` [Phenothiazine], the growth is 1.02.
Turning to `CCC1(C)CC(=O)NC(=O)C1` [Bemegride], the growth was determined as 0.973.
With `CNC(=O)/C=C(\C)OP(=O)(OC)OC` the figure was 0.948; with `CC[N+]1(C)CCCC(OC(=O)C(O)(c2ccccc2)c2ccccc2)C1` (configuration not stated) [Pipenzolate bromide], 1.05.
With `CC(C)(C)c1ccc(CSc2cnn(C(C)(C)C)c(=O)c2Cl)cc1` the figure was 1.13.
With `CSc1nc(NC(C)C)nc(NC(C)C)n1` the figure was 0.973; with `O=C(Nc1ccc(F)cc1F)c1cccnc1Oc1cccc(C(F)(F)F)c1`, 0.965; with `O=C(CCCN1CCC2(CC1)C(=O)NCN2c1ccccc1)c1ccc(F)cc1` [Spiperone], 0.921.
Consider `CCOCN(C(=O)CCl)c1c(C)cccc1CC`, for which the growth is 1.08.
Then `ClC1C(Cl)C(Cl)C(Cl)C(Cl)C1Cl` (configuration not stated), with 1.14.
